Usually inhibition stands for the change of the read-out against control, counted positive when it falls. What is called IC50 is the concentration that gives 50% inhibition.

The structures appear in SMILES notation. Where “and” joins values, the source holds several entries; their conditions need not be identical. Equal values may be shown once. Inconclusive results are not listed. A structure can be active in one record and inactive in another. Calls of active or inactive are those of the source. Cut-off read from the data, not from the text of the source, unless noted: active = inhibition above about 80%; inactive = the rest.

We go through three compounds from PubChem BioAssay.

The nature of test [1]: growth inhibition, single agent or in combination, cell-based, chromothripsis tumors, cisplatin or BGB combos (AID 1671449).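 Note: cells exposed for 96 hours; 0% = vehicle DMSO and 100% = killing by high DMSO.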 Conditions: LFS_MB_P medulloblastoma cells.
Test [2] is described as follows: growth inhibition, single agent and combos, cell-based, chromothripsis tumors, cisplatin or BGB combos (AID 1671450).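 Note: cells exposed to compound for four days; 0% = vehicle DMSO and 100% = cell killing by high DMSO.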 Conditions: HDN33 neuroblastoma cells, stronger effect = higher value.
The nature of test [3]: growth inhibition, single agents and combos, ICB984, cell-based, cisplatin or BGB combos, synergistic combos for chromothripsis tumors (AID 1671451; call rule not given here;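 note: cells exposed for 96 hours before readout; 0% = vehicle DMSO and 100% = killing by high DMSO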). Conditions: ICB984 medulloblastoma cells, drug combinations, stronger effect = higher value.
Test [4] is described as follows: growth inhibition, single agents and combos, LFS_MB_1R, cell-based, cisplatin or BGB combos, synergistic combos for chromothripsis tumors (AID 1671452).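 Note: cells exposed for 96 hours before readout.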 To be noted: LFS_MB_1R medulloblastoma cells, stronger effect = higher value.
Test [5] is described as follows: growth inhibition, single agents and combos, HTB85, cell-based, BGB or cisplatin IC20 combos, synergistic combos for chromothripsis tumors (AID 1671453).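 Note: cells exposed for 96 hours before readout; 0% = vehicle DMSO and 100% = high DMSO killing control.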 To be noted: HTB85 osteosarcoma cells, drug combinations, stronger effect = higher value.
Test [6] in a line: growth inhibition, single agents and combos, CRL2098, cell-based, BGB or cisplatin IC20 combos, synergistic combos for chromothripsis tumors (AID 1671454).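 Note: cells exposed for 96 h before readout; 0% = vehicle DMSO and 100% = killing by high DMSO.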 To be noted: CRL2098 osteosarcoma cells, drug combinations, stronger effect = higher value.
Test [7] can be described thus: growth inhibition, single agents and combos, HD-MB03, cell-based, BGB or cisplatin IC20 combos, synergistic combos for chromothripsis tumors (AID 1671455; in the data active = inhibition above about 83%;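 note: 0% = vehicle DMSO and 100% = high DMSO as cytotoxic control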). To be noted: HD-MB03 medulloblastoma cells, stronger effect = higher value.
The nature of test [8]: growth inhibition, single agents and combos, UWB1.289, cell-based, BGB or cisplatin combos, synergistic combos for chromothripsis tumors (AID 1671456).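 Note: cells exposed to compound for four days; 0% = vehicle DMSO and 100% = killing by high DMSO.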 To be noted: UWB1.289 ovarian carcinoma cells, stronger effect = higher value.
Test [9] can be described thus: growth inhibition, single agents and combos, LFS_MB_2R, cell-based, cisplatin combos, synergistic combos for chromothripsis tumors (AID 1671457).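 Note: cells exposed to compound for four days before readout.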 To be noted: LFS_MB_2R medulloblastoma cells, stronger effect = higher value.
Test [10] can be described thus: growth inhibition, MDA-MB-436, cell-based, BGB or cisplatin combos, synergistic combos for chromothripsis tumors (AID 1671458; call rule not given here;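 note: cells exposed for 96 hours; 0% = vehicle DMSO and 100% = killing by high DMSO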). To be noted: MDA-MB-436 breast carcinoma growth inhibition, drug combinations, stronger effect = higher value.
Test [11] can be described thus: UWB1.289_BRCA1 ovarian cancer growth, cell-based, BGB or cisplatin combinations (AID 1671459). Conditions: UWB1.289 BRCA1 ovarian carcinoma, drug combinations, stronger effect = higher value.
A short description of test [12]: BT084 cell growth, single and combined drugs, ICGC_MB145, cisplatin and BGB IC40 combos (AID 1671461).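 Note: cells exposed to drugs for 96 hours; 0% = vehicle DMSO and 100% = high DMSO full killing control.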 Conditions: BT084 medulloblastoma cells, drug combinations, stronger effect = higher value.
The nature of test [13]: RCMB18 cell growth, single agent and combined, cisplatin and BGB IC40 combos (AID 1671462).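 Note: cells exposed to compound for four days.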 To be noted: RCMB18 medulloblastoma cells, stronger effect = higher value.
Test [14] in a line: CRL1545 cell growth, single agent and combined, cisplatin and BGB IC20 combos (AID 1671464).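 Note: cells exposed to compound for 96 hours before readout; 0% = vehicle DMSO and 100% = high DMSO killing control.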 Conditions: CRL1545 osteosarcoma cells, stronger effect = higher value.
Test [15] in a line: viability loss in pontine glioma line – cell-based, SU-DIPG-XVII, MIPE5.0, CellTiter-Glo, qHTS, dose response (AID 1347060; cut-off not given, nearly all actives have AC50 up to about 26 µM). Conditions: CellTiter-Glo ATP luminescence. For orientation: ATP-based viability assays read luminescence as a measure of living cells.
Test [16] in a line: viability loss in pontine glioma line – cell-based, SU-DIPG-XXV, MIPE5.0, CellTiter-Glo, qHTS, dose response (AID 1347065; cut-off not given, nearly all actives have AC50 up to about 26 µM;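 note: cells exposed to compound for 48 hours before ATP readout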). To be noted: CellTiter-Glo ATP luminescence.
A short description of test [17]: growth inhibition of DIPG cells – cell-based, MIPE5.0 library, qHTS (AID 1347068; cut-off not given, nearly all actives have IC50 up to about 30 µM;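 note: cells exposed to compound for 48 hours before viability readout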). Conditions: SU-DIPG-XXV viability. For orientation: qHTS replaces the single test concentration by a dilution series.
Test [18] in a line: EMT-state selective cytotoxicity in co-culture – imaging, PC-3E GFP, TEM4-18 mCherry, primary screen (AID 1345086;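 active = compounds killing one labelled cell type while sparing the other, by normalised counts and ratio limits, not self-fluorescent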;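 note: cells exposed to compound for 72 h before imaging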;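 for red/green cell ratio (normalised): normalised mesenchymal count divided by normalised epithelial count so high means epithelial killing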). To be noted: PC-3E GFP / TEM4-18 mCherry co-culture, imaging cell counts, at 1 µM.
Setting [19] is: measured here: combination with BGB IC40, at 0.05 µM.
Where [20] appears, read: measured here: with BGB IC20 combination, at 0.5 µM.
Setting [21] is: measured here: with cisplatin IC20 combination, at 0.5 µM.
[22] abbreviates: measured here: combination with cisplatin, at 0.5 µM.
Setting [23] is: measured here: combination with cisplatin, at 5 µM.

For `O=c1[nH]c(=O)n(C2CC(O)C(CO)O2)cc1F` (stereo unspecified), the inhibition is -20.6% (inactive) and -34.4% (inactive) in test [1] (at 0.5 µM, stronger effect = higher value); -20.3% and -26.1% in [1] (measured here: combination with BGB IC20, at 0.005 µM); -43.8% and -18.6% in test [1] (measured here: combination with BGB IC40, at 0.005 µM); -14.2% and -19.6% in [1] (setting [19]); -24.9% and -48.9% in test [1] (measured here: combination with cisplatin, at 0.5 µM, stronger effect = higher value); -34.2% and -34.5% in test [1] (measured here: combination with cisplatin, at 5 µM, stronger effect = higher value). For the same compound, the inhibition in [2] (BGB combo, at 5 µM) is 90.8% and 95.2%; in test [2] (at 0.5 µM), 75% (inactive) and 78.5% (inactive); in [2] (cisplatin combo, at 5 µM), 63% and 78%; in test [2] (setting [20]), 72.2% and 74.3%; in [2] (setting [21]) it was 71.3% and 78.7%; in test [2] (single agent, at 5 µM), 78.6% and 88.5%. The inhibition in test [3] (BGB IC20 combo, at 0.005 µM) is -21.6% and 13.5%; in test [3] (BGB IC40 combo, at 0.005 µM), -12.3% and -34.3%; in test [3] (BGB IC40 combo, at 0.05 µM), -9.05% and -30.1%; in test [3] (at 0.5 µM) it was -17.5% (inactive) and -17.1% (inactive); in test [3] (cisplatin combo, at 0.05 µM), -9.05% and -34.7%; in test [3] (cisplatin combo, at 0.5 µM), -15.5% and -22.4%. Also, the inhibition in [3] (cisplatin combo, at 5 µM) was -14.7% and -40.3%; in [3] (measured here: 5 uM single agent, at 5 µM) it was -2.45% and 14.3%; in test [4] (at 0.5 µM), -19.6% (inactive) and -23.9% (inactive); in [4] (setting [19]), 8.22% and -31%; in test [4] (setting [22]), 23.3% and -25.8%; in [4] (setting [23]), -7.39% and -26.1%. Further, the inhibition in [5] (at 0.5 µM) is -24.9% (inactive) and 12.1% (inactive); in test [5] (measured here: with BGB IC20, at 0.5 µM) it was -52.4% and -21.4%; in test [5] (measured here: with BGB IC20, at 5 µM), 5.67% and -8.07%; in [5] (measured here: with cisplatin IC20, at 0.5 µM), -22.6% and 15.4%; in test [5] (measured here: with cisplatin IC20, at 5 µM) it was 14% and 12.8%; in [5] (single agent, at 5 µM), 12% and 38.7%. The inhibition in test [6] (at 0.5 µM) is -50.2% (inactive) and -54% (inactive); in [6] (measured here: combination with BGB at IC20, at 0.5 µM), -11.9% and -25.4%; in test [6] (measured here: combination with cisplatin at IC20, at 0.5 µM), -87.1% and -79.9%; in [7] (at 0.5 µM) it was 75.2% (inactive) and 82.3% (active); in [7] (measured here: combo with BGB at IC20, at 0.5 µM), 72.8% and 77.8%; in test [7] (measured here: combo with cisplatin at IC20, at 0.5 µM), 79.4% and 87.9%. The inhibition in [8] (at 0.5 µM) was 11% (inactive) and 22.1% (inactive); in test [8] (measured here: inhibition with BGB combination, at 0.05 µM), -37.3% and -7.93%; in test [8] (measured here: inhibition with cisplatin combination, at 0.05 µM) it was -10.2% and -15.2%; in test [9] (at 0.5 µM), -6.08% (inactive) and -22.6% (inactive); in test [9] (setting [22]), -26% and -30.3%; in [9] (setting [23]) it was -20.5% and -22.8%. The inhibition is 39.9% (inactive) and 54.5% (inactive) in [10] (at 0.5 µM); 12.4% and 36% in test [10] (measured here: BGB combination, at 0.5 µM); 22.9% and 47.8% in [10] (measured here: BGB combination, at 5 µM); 44% and 56.3% in test [10] (measured here: cisplatin combination, at 0.5 µM); 73% and 86.7% in test [10] (measured here: cisplatin combination, at 5 µM); 17.5% and 50.3% in test [11] (BGB combination, concentration series, at 5 µM). In addition, the inhibition was 15.2% (inactive) and 29.3% (inactive) in test [11] (at 0.5 µM); 55.7% and 77.6% in [11] (cisplatin combination, concentration series, at 5 µM); -20.4% (inactive) and -2.18% (inactive) in [12] (at 0.5 µM); -4.33% and -24.2% in test [12] (cisplatin combination, at 0.5 µM); -24.6% and 6.37% in [12] (cisplatin combination, at 5 µM); -0.925% and 1.52% in test [12] (measured here: BGB IC40 combination 0.05 uM, at 0.05 µM). The inhibition in test [12] (single agent, at 5 µM) was -4.53% and -3.71%; in test [13] (at 0.5 µM), -3.13% (inactive) and -17.8% (inactive); in test [13] (cisplatin combo, at 5 µM) it was 11.8% and 9.06%; in test [13] (measured here: BGB IC40 combination, at 0.05 µM) it was -3.94% and -12.9%; in [13] (setting [22]), 1.15% and 0.687%; in test [13] (single agent, at 5 µM) it was -14.6% and -9.12%. Moreover, the inhibition was 30.4% (inactive) and 66.8% (inactive) in [14] (at 0.5 µM); 10.3% and 56.4% in test [14] (setting [20]); 40.5% and 71.6% in test [14] (setting [21]); 7.06% and 11.7% in test [14] (single agent, at 0.05 µM); 91.4% and 96.1% in test [14] (single agent, at 5 µM).
`C=C1/C(=C\C=C2/CCC[C@]3(C)[C@@H]([C@H](C)CCCC(C)(C)O)CC[C@@H]23)C[C@@H](O)C[C@@H]1O`: the compound was classed as inactive in test [15] and in test [16]. For the same compound, in test [17], the IC50 is 23.5 µM (active).
On to `CN(C)CC/C=C1/c2ccccc2COc2ccccc21`, for which the red/green cell ratio (normalised) in [18] (actives lie on both sides, counts scaled to control wells, 1 = unselective) was 1.04 (inactive). Besides, the normalised cell number is 1.34 in test [18] (measured here: epithelial PC-3E GFP cell survival) and 1.4 in test [18] (measured here: mesenchymal TEM4-18 mCherry cell survival).
